Results as given in PubChem BioAssay (NCATS).
A number with no mark means an inactive call. Inconclusive results are not listed. A call without a number means that no potency is given here. Calls of active or inactive are those of the source. Unless noted, calls come from the whole dose curve; as a rule, active = well fitted curve in the direction sought with a large enough effect; inconclusive = small, poorly fitted or top-dose-only effect, or another doubt; inactive = no such curve, though single readings can be large; an effect the other way counts as inactive or inconclusive.

What was measured:
[1] = AP1 Signaling Pathway (AID 357; active = well fitted curve in either direction with a large enough effect, not every such curve was filed as active;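 note: ME-180 reporter cells stimulated with EGF at its EC50 level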); details: ME-180 AP-1-bla reporter, EGF-induced, beta-lactamase ratio, 5 h; at 7.69 µM (top of the series) unless noted
In short: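 AP-1-bla ME-180 cells, Opti-MEM + 0.5% dialyzed FBS, plated overnight 37 °C. Cpd titration + EC50 EGF, 5 h 37 °C. CCF4 2.5 h RT; ex 405, em 460/530 ratio → %activity, AC50.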

[2] = target: Cytochrome P450 1A2 (Homo sapiens) (UniProt P05177); assay: p450-cyp1a2 (AID 410; calls by dose curve; note: potency is the fitted concentration of half-maximal effect)
Sequence of Cytochrome P450 1A2 (Homo sapiens) (P05177 whole entry, looked up): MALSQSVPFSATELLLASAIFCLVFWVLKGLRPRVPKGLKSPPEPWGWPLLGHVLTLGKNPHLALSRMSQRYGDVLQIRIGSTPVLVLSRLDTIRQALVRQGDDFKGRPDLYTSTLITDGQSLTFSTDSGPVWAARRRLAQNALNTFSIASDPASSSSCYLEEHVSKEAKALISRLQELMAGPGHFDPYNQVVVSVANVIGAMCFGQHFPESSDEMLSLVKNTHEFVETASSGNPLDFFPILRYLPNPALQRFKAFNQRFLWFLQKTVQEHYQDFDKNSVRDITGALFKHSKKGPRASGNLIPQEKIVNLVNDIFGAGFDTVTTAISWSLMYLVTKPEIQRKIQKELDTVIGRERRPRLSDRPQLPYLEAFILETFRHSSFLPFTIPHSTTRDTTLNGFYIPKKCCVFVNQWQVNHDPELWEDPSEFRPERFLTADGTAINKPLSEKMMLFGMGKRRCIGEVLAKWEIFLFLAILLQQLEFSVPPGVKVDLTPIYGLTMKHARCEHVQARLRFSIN
In short: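 O-Demethylation of luciferin 6' methyl ether by human CYP1A2 is monitored as luciferase luminescence. Substrate sits at Km (100uM); enzyme is 20nM. Values are scaled to 57 uM furafylline as maximal inhibition.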

[3] = NFAT Signaling Pathway (AID 444; active = well fitted curve in either direction with a large enough effect, not every such curve was filed as active;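 note: carbachol stimulus at about its EC50 of 1 µM final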); details: Jurkat NFAT-bla M1, carbachol, beta-lactamase ratio, 5 h; at 7.69 µM (top of the series) unless noted
In short: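 Read-out: CCF4 FRET ratio (460 nm/530 nm) after 1 h RT dye loading, used for %activity and AC50 from titration series. Cells: Jurkat NFAT-β-lactamase/M1 line, treated with compound plus 1 uM carbachol for 5 h, 37 °C.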

[4] = Stat Signaling Pathway (AID 446; active = well fitted curve in either direction with a large enough effect, not every such curve was filed as active;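 note: ME-180 cervical cancer cells given 40 pM IL-6 alongside compound; SIE-controlled beta-lactamase reporter measured as 460/530 nm FRET emission ratio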); details: ME-180 (cervical carcinoma) SIE beta-lactamase reporter, IL-6 stimulated, 5 h; at 7.69 µM (top of the series) unless noted
In short: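 Overnight-plated ME-180 cells bearing a STAT Inducible Element beta-lactamase reporter; 5 h co-exposure to compound and 40 pM IL-6; values normalized to 300 pM IL-6 and 125 nM JAK inhibitor controls.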

[5] = target: Glucocorticoid receptor (Homo sapiens) (UniProt P04150); assay: GR-GFP Redistribution (AID 450;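 active = compounds whose dose series gives a full or clear partial fitted curve of increased nuclear translocation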; note: potency is the fitted concentration of half-maximal effect); details: U2OS GR-GFP nuclear translocation, laser cytometry, 2 h
Sequence of Glucocorticoid receptor (Homo sapiens) (P04150 whole entry, looked up, the tested form may be a part): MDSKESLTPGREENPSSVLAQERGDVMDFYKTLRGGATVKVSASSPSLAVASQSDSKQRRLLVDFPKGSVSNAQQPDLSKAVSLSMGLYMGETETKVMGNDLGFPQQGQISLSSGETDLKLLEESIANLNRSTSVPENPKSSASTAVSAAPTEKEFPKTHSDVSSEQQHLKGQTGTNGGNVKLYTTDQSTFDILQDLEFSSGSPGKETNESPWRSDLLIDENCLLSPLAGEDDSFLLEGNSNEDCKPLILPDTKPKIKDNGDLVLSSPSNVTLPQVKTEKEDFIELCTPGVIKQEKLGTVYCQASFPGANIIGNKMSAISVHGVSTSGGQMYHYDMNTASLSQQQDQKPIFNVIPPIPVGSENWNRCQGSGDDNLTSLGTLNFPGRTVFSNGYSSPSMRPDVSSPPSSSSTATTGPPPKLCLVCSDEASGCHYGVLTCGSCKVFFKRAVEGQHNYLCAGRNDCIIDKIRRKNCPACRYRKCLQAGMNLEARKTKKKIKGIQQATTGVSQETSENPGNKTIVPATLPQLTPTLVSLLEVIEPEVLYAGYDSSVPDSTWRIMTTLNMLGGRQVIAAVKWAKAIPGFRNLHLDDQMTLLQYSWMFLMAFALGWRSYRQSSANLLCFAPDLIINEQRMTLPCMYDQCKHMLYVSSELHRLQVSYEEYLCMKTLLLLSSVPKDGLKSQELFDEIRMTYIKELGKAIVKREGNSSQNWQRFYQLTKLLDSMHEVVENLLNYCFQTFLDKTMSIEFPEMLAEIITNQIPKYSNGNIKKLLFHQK

[6] = target: Glucocorticoid receptor (Homo sapiens) (UniProt P04150); assay: GR-EFC Redistribution (AID 451; calls by dose curve; note: potency is the fitted concentration of half-maximal effect); details: CHO-K1 GR-EFC translocation, beta-gal luminescence, 2 h
In short: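 Translocation of GR-ED fusion to nuclear EA restores b-gal, read by luminescence after 1 h room-temperature detection. Engineered CHO-K1 biosensor cells, 1,000/well, exposed 2 h at 37 C to titrations up to 46 uM final.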

[7] = target: Mitogen-activated protein kinase 10 (Mus musculus) (UniProt Q61831); assay: JNK3 AlphaScreen Assay (AID 530; active = well fitted curve in either direction with a large enough effect, not every such curve was filed as active;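 note: kinase came from lysate of stimulated human HepG2 cells; signal reports phosphorylation of biotinylated GST-cJun 1-79 at Ser73 with 10 µM ATP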)
In short: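 qHTS titrations with 15 min compound pre-incubation before adding ATP (10 uM final). Read-out: AlphaScreen of Ser73-phosphorylated biotin-GST-cJun using HepG2 lysate JNK3 activated by IL-1β and TNFα.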

[8] = target: 3',5'-cyclic-AMP phosphodiesterase 4B (Homo sapiens) (UniProt Q07343); assay: qHTS Assay for Inhibitors of PDE-IV (AID 607; active = well fitted activation curve with a large enough effect in the main read-out, with a control signal flat, not every such curve was filed as active)
Sequence of 3',5'-cyclic-AMP phosphodiesterase 4B (Homo sapiens) (Q07343 whole entry, looked up): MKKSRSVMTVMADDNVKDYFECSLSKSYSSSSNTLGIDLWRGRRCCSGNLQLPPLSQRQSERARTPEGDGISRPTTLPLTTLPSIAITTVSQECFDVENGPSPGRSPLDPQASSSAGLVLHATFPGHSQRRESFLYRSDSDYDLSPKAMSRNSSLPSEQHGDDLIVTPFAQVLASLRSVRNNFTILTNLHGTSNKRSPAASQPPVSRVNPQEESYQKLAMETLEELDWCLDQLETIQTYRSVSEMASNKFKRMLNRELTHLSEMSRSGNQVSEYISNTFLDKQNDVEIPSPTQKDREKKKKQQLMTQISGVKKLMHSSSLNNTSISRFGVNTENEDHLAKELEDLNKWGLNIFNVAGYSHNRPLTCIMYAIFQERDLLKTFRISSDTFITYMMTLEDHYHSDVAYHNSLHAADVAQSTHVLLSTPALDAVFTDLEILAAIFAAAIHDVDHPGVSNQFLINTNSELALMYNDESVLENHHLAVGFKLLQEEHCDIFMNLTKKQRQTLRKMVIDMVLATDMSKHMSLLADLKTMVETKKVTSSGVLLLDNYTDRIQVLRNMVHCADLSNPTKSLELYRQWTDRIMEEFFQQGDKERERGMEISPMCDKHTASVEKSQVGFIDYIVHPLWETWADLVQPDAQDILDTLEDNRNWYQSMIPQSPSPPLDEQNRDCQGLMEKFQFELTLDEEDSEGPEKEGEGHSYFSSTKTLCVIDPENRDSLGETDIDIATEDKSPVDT
In short: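 Live HEK293 cells with a modified cyclic nucleotide-gated (CNG) channel report intracellular cAMP via membrane-potential dye fluorescence (ex 535/em 590 nm). Endogenous PDE-IV was targeted. Compounds were tested at up to 22.9 uM final; RO 20-1724 100 uM served as control.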

[9] = target: Cytochrome P450 3A4 (Homo sapiens) (UniProt P08684); assay: qHTS Assay for Activators of Cytochrome P450 3A4 (AID 885); note: nearly all actives have a fitted effect of over 65% in size
Sequence of Cytochrome P450 3A4 (Homo sapiens) (P08684 whole entry, looked up): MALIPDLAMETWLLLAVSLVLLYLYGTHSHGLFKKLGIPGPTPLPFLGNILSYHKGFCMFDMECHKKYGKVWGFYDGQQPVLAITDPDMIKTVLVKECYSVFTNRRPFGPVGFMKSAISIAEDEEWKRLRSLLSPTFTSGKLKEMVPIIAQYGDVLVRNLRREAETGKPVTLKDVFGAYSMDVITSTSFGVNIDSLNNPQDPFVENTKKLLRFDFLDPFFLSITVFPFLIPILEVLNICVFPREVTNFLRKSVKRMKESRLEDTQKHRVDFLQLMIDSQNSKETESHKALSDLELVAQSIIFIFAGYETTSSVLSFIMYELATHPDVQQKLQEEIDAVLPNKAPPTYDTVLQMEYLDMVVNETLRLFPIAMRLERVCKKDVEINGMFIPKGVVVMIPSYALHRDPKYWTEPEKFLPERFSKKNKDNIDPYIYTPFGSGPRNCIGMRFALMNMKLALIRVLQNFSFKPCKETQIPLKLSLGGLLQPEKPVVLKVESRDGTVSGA
In short: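 Using 20nM recombinant human CYP3A4 in potassium phosphate (200mM), substrate Luciferin-PPXE at 25uM, luminescent luciferin detection followed a 60-min RT NADPH reaction; data scaled to 57 uM ketoconazole.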

[10] = qHTS Assay for Identification of Small Molecule Agonists for Thrombopoietin (TPO) Signaling Pathway (AID 917)
In short: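 Human TPO receptor–transfected Ba/F3 cells (murine, IL-3-dependent) in IL-3-deficient medium; compounds plus TPO at EC50, 26 pM final; 24 hrs, 37 C; GpIIb-luciferase luminescence after 10 min RT detection.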

[11] = target: Pyruvate kinase PKM (Homo sapiens) (UniProt P14618); assay: qHTS Assay for Activators of Human Muscle Pyruvate Kinase (AID 954; active = well fitted curve in the direction sought with a large enough effect, not every such curve was filed as active)
Sequence of Pyruvate kinase PKM (Homo sapiens) (P14618 whole entry, looked up): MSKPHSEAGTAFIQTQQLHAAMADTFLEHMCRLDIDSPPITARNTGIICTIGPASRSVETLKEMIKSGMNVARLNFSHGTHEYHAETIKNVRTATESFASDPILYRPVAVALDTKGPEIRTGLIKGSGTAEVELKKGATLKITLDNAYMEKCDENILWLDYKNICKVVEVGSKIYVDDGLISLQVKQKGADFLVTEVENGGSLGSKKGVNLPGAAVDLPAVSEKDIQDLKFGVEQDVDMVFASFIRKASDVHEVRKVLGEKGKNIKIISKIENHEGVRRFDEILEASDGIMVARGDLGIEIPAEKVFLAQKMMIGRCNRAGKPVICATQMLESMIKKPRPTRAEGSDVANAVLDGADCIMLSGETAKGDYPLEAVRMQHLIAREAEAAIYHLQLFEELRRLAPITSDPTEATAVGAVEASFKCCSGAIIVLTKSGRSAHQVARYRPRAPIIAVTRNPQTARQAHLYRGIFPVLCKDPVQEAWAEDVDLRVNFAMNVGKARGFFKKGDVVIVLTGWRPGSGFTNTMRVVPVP
In short: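 Screening used highly purified human pyruvate kinase M2 under submaximal activity, with PEP at its Km and ADP below Km. After an hour at room temperature, ATP was read by luciferase luminescence.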

[12] = target: Alpha-galactosidase A (Homo sapiens) (UniProt P06280); assay: Counterscreen for Glucocerebrosidase Inhibitors: qHTS Assay for Human alpha-Galactosidase at pH 4.5 (AID 992)
Sequence of Alpha-galactosidase A (Homo sapiens) (P06280 whole entry, looked up): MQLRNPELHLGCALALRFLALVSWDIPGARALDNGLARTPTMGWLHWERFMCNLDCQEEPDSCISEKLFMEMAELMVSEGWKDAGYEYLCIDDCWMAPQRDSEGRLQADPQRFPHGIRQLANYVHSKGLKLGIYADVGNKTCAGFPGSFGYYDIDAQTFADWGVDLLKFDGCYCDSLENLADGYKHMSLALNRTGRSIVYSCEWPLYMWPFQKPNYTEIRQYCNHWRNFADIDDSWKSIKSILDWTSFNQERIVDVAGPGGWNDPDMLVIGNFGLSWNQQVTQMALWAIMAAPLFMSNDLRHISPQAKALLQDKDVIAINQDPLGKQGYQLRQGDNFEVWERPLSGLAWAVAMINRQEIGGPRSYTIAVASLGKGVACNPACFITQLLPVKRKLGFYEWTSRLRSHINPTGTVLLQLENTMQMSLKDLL
In short: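 Each compound is preincubated briefly with 2 nM enzyme before substrate addition (80 uM); plates then sit 20 min at ambient temperature, are quenched with 1M NaOH/1M glycine, and read fluorometrically.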

[13] = target: alpha-glucosidase (Oryza sativa, rice) (UniProt Q653V4); assay: Counterscreen for Glucocerebrosidase Inhibitors: qHTS Assay for Rice alpha-Glucosidase at pH 5.0 (AID 997)
In short: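 Endpoint fluorogenic assay at pH 5.0: compounds (0.7 nM to 77 uM) titrated against 4 nM rice enzyme and 400 uM 4-MU-alpha-glucoside for 20 min at room temperature; NaOH/glycine stop, read ex 365/em 440 nm, Hill-fitted AC50.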

[14] = target: Cytochrome P450 2D6 (Homo sapiens) (UniProt P10635); assay: qHTS Assay for Inhibitors and Substrates of Cytochrome P450 2D6 (AID 891);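 note: luciferin methyl ether substrate demethylated by CYP2D6 with NADPH regeneration; nearly all actives have a fitted effect of over 60% in size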
In short: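 Luminescent read-out of luciferin formed by 5 nM human CYP2D6 demethylating 30 uM Luciferin-ME EGE (Km level) over 60 min at room temperature after NADPH regeneration addition. Data normalized to full inhibition by 1.43 uM quinidine.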

[15] = target: Cytochrome P450 2C19 (Homo sapiens) (UniProt P33261); assay: qHTS Assay for Inhibitors and Substrates of Cytochrome P450 2C19 (AID 899); note: nearly all actives have a fitted effect of over 60% in size
In short: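 Luminescence readout of luciferin formed from 10uM Luciferin-H EGE (KM level) by 5 nM CYP2C19 in 50mM KPO4. 60 min NADPH-driven reaction at 37C after 10 min compound preincubation; data scaled to 57uM ketoconazole inhibition.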

[16] = target: Guanine nucleotide-binding protein G(i) subunit alpha-1 (Homo sapiens) (UniProt P63096); assay: qHTS Assay for Inhibitors of RGS12 GoLoco Motif Activity (Green Fluorophore) (AID 879);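 note: negative values mean loss of peptide binding seen as reduced polarization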
Sequence of Guanine nucleotide-binding protein G(i) subunit alpha-1 (Homo sapiens) (P63096 whole entry, looked up): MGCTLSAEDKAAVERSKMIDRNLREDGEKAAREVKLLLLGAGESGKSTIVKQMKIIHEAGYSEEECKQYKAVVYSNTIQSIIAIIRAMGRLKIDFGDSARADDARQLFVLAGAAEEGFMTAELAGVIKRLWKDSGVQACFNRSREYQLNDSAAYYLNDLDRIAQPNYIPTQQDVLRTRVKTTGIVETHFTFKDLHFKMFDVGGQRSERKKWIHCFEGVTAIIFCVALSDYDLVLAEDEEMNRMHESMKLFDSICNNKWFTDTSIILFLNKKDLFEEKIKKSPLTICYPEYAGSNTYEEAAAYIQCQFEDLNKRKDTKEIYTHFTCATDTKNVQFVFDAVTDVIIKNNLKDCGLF
In short: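 A drop in FITC polarization marked displacement of the FITC-tagged RGS12 GoLoco peptide (10 nM) from Gαi1 (50 nM). Compounds were incubated 10 min at room temperature in Tris pH 7.5 buffer containing 150 mM NaCl, 0.1 mM GDP and 0.05% NP40; unlabeled peptide titration served as control.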

[17] = target: Muscarinic acetylcholine receptor M1 (Rattus norvegicus) (UniProt P08482); assay: qHTS Assay for Antagonists of Acetylcholine Muscarinic M1 Receptor: Measurement of IP-One Response (AID 944); note: nearly all actives have a fitted effect of over 75% in size
Sequence of Muscarinic acetylcholine receptor M1 (Rattus norvegicus) (P08482 whole entry, looked up): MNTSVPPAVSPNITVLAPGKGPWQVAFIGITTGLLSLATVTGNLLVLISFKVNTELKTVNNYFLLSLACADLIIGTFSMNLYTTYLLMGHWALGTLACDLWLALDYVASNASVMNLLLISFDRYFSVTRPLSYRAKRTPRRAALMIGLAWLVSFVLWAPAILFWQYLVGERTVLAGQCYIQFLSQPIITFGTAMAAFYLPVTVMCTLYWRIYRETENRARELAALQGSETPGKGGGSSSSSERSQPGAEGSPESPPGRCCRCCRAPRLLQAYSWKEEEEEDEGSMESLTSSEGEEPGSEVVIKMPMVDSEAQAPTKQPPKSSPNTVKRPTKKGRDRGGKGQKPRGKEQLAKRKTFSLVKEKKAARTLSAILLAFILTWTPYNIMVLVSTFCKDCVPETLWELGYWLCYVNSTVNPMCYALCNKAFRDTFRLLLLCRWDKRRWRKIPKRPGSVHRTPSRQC
In short: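 Antagonist mode with rat M1 receptor transfected into CHO cells. Compound is added first for 10 min, carbachol at its EC80 follows for 30 min, and lysis reagents then allow TR-FRET detection of accumulated IP1.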

[18] = target: Pyruvate kinase (Leishmania mexicana) (UniProt Q27686); assay: qHTS Validation Assay for Inhibitors of Leishmania Mexicana Pyruvate Kinase (AID 945)
Sequence of Pyruvate kinase (Leishmania mexicana) (Q27686 2-499 E452W): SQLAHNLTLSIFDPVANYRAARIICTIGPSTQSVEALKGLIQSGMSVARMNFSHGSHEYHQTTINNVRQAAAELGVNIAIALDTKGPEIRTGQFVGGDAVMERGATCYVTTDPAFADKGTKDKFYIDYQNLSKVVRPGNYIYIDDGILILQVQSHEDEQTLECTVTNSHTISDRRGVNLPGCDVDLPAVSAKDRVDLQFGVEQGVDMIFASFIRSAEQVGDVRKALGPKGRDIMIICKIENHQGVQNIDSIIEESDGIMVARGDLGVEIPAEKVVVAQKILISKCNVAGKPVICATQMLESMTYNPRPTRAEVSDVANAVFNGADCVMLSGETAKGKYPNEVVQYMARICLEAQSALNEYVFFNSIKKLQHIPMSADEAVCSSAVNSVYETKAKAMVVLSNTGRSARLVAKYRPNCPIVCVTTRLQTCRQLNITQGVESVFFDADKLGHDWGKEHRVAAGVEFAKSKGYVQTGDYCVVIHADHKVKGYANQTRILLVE
In short: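 qHTS eight-point titrations against 0.2 nM LmPYK (E451W) in imidazole buffer pH 7.2 with 0.5 mM PEP, 0.1 mM ADP; 1 h, room temperature. Readout: PKLight luminescence, normalized to neutral DMSO wells.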

[19] = target: Muscarinic acetylcholine receptor M1 (Rattus norvegicus) (UniProt P08482); assay: qHTS Assay for Antagonists of Acetylcholine Muscarinic M1 Receptor: Kinetic Measurement of Intracellular Calcium Response (AID 943);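 note: Fluo-4 calcium signal as peak divided by basal fluorescence over 4 min; nearly all actives have a fitted effect of over 75% in size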
In short: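 Antagonism is measured as inhibition of the carbachol-evoked calcium rise in CHO cells transfected with rat M1. Cells are dye-loaded, exposed to compound for 10 min, then stimulated with 100 nM carbachol (EC80).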

SMILES	activity change, negative = inhibition [1]	Potency [2]	activity change, negative = inhibition [3]	activity, negative = inhibition [4]	Potency [5]	Potency [6]	Potency [7]	Potency [8]	Potency [9]	outcome [10]	outcome [11]	outcome [12]	Potency [13]	Potency [14]	Potency [15]	outcome [16]	Potency [17]	outcome [18]	activity change, negative = inhibition [2]	Potency [19]
CC(C)[C@@H]1NC(=O)[C@H](CCCCN)NC(=O)[C@H](Cc2c[nH]c3ccccc23)NC(=O)[C@H](Cc2ccc(O)cc2)NC(=O)[C@H](C)N(C)C(=O)[C@H](Cc2ccccc2)NC1=O	15.3% [at 38 µM]	inactive	-3.97% [at 38 µM]	-2.13% [at 38 µM]	> 46 µM	> 46 µM	inactive	inactive	inactive	inactive	inactive	inactive	inactive	–	–	–	–	–	–	–
N=C(N)SCCN1CCCCC1	10.8%	inactive	0.176%	-0.606%	> 46 µM	> 9.22 µM	inactive	inactive	–	–	–	–	–	inactive	inactive	–	–	–	–	–
NC(=O)C1=CN([C@@H]2O[C@@H](COP(=O)(O)OP(=O)(O)OC[C@@H]3O[C@H](n4cnc5c(N)ncnc54)[C@@H](OP(=O)(O)O)[C@@H]3O)[C@H](O)[C@@H]2O)C=CC1	7.61% [at 38 µM]	inactive	0.746% [at 38 µM]	-8.82% [at 38 µM]	> 46 µM	> 46 µM	inactive	inactive	–	inactive	inactive	inactive	inactive	–	–	inactive	inactive	inactive	–	–
C[C@]1(c2ccccc2)O[C@@H]2C[C@@H]3[C@@H]4CCC5=CC(=O)C=C[C@@]5(C)[C@]4(F)[C@H](O)C[C@]3(C)[C@@]2(C(=O)CO)O1	7.91%	–	-6.34%	-4.73%	< 2.95e-05 µM (active)	0.00231 µM (active)	inactive	inactive	inactive	–	–	–	–	–	–	–	–	–	-16.4% [at 2.29 µM]	–
O=C(O)CCCCCC[C@@H]1C(=O)NC(=O)N1CC[C@@H](O)C1CCCCC1	-8.86% [at 38 µM]	inactive	-9.7% [at 38 µM]	3.65% [at 38 µM]	> 46 µM	> 46 µM	inactive	inactive	–	–	–	–	–	inactive	inactive	–	–	–	–	–
N[C@H](CCC(=O)NCS(=O)(=O)O)C(=O)O	3.52% [at 38 µM]	inactive	4.56% [at 38 µM]	-7.51% [at 38 µM]	> 46 µM	> 46 µM	inactive	inactive	–	inactive	inactive	inactive	inactive	–	–	inactive	inactive	inactive	–	inactive
CN(C)C(=O)/N=N\C(=O)N(C)C	9.37% [at 38 µM]	inactive	-14.2% [at 38 µM]	5.55% [at 38 µM]	> 46 µM	> 46 µM	inactive	inactive	–	–	inactive	inactive	inactive	–	–	inactive	inactive	inactive	–	inactive
N#CCCn1c(=O)c(CCc2ccccc2)nc2cnc(Oc3ccccc3)nc21	-21%	12.6 µM (active)	-2.26%	-14.5%	> 9.22 µM	> 46 µM	inactive	inactive	inactive	–	–	–	–	–	–	–	–	–	–	–
CN1CC[C@@]2(CCN3CCc4c(oc5ccccc45)[C@@H]3C2)N(C)C1=O	18% [at 38 µM]	inactive	-21.7% [at 38 µM]	-5.91% [at 38 µM]	> 46 µM	> 46 µM	inactive	inactive	inactive	–	inactive	inactive	inactive	–	–	inactive	–	inactive	–	inactive
Cc1ccccc1N1CCN(S(=O)(=O)C[C@@]23CC[C@H](C[C@H]2NC(=O)[C@@H](N)CCS(C)(=O)=O)C3(C)C)CC1	28.6% [at 38 µM]	inactive	14% [at 38 µM]	-9.73% [at 38 µM]	> 46 µM	> 46 µM	inactive	inactive	inactive	inactive	inactive	inactive	inactive	–	–	–	inactive	inactive	–	inactive
CCCCCCCCCCCCCCC/C=C\[C@H](O)[C@@H](NC(=O)CCCCCCCCCCCCC)OC (tested in a mixture with another compound)	15.5% [at 38 µM]	inactive	13% [at 38 µM]	-20.2% [at 38 µM]	> 46 µM	> 46 µM	inactive	inactive	–	inactive	inactive	inactive	inactive	–	–	inactive	inactive	inactive	–	inactive
CC(C)N(Cc1ccccc1)S(=O)(=O)c1n[nH]c(C(C)(C)C)n1	-0.248%	inactive	4.29%	-2.12%	> 46 µM	> 9.22 µM	inactive	inactive	–	–	–	–	–	–	–	–	–	–	–	–
